Results: PubChem BioAssay AID1159580 (chemical genetic matrix, 2015)
The campaign covered roughly 5,500 compounds. About 2,000 (36%) were called active. Roughly 18% stayed inconclusive and do not appear here. Rule as the data show it: active = normalized growth mostly below about 0.91 (no sharp cut-off); inconclusive = no clear call, values can overlap the other calls; inactive = mostly above about 0.92. The list shows a part of the results.

Assay: chemical genetic growth profiling, strain panel (AID 1159580);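 also: tested at 20 µM; growth read once vehicle control cultures reached saturation at 30 °C; 1 = growth at the plate median or of vehicle wells; lower values mean less growth of the strain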
Details: S. cerevisiae deletion strains, growth OD

Measured: normalized growth

N#Cc1nccnc1Sc1ccc(Cl)cc1
inactive: locus YAL013W, strain DEP1, stronger effect = lower value 0.946 | locus YBR229C, strain ROT2, stronger effect = lower value 0.936 | locus YDL101C, strain DUN1, stronger effect = lower value 0.948 | locus YDR150W, strain NUM1, stronger effect = lower value 1.03 | locus YEL061C, strain CIN8, stronger effect = lower value 0.914 | locus YGR078C, strain PAC10, stronger effect = lower value 0.962 | locus YHR087W, strain rtc3, stronger effect = lower value 0.978 | locus YJL187C, strain SWE1, stronger effect = lower value 0.949 | locus YJR043C, strain POL32, stronger effect = lower value 0.993 | locus YJR075W, strain HOC1, stronger effect = lower value 0.986 | locus YKL190W, strain CNB1, stronger effect = lower value 0.932 | locus YML094W, strain GIM5, stronger effect = lower value 0.905 | locus YMR263W, strain SAP30, stronger effect = lower value 0.963 | locus YNL128W, strain TEP1, stronger effect = lower value 0.945 | locus YNL153C, strain GIM3, stronger effect = lower value 0.988 | locus YNL298W, strain CLA4 (second series), stronger effect = lower value 0.868 | locus YNR030W, strain Alg12, stronger effect = lower value 0.927 | locus YPL055C, strain LGE1, stronger effect = lower value 1.01 | locus YPL241C, strain CIN2, stronger effect = lower value 0.941
active: locus YHR030C, strain SLT2, stronger effect = lower value 0.537 | locus YLR039C, strain RIC1, stronger effect = lower value 0.698 | locus YLR058C, strain SHM2 (second series), stronger effect = lower value 0.929 | locus YLR085C, strain ARP6, stronger effect = lower value 0.686 | locus YLR262C, strain YPT6, stronger effect = lower value 0.729 | locus YMR219W, strain ESC1, stronger effect = lower value 0.93 | locus YNL322C, strain KRE1, stronger effect = lower value 0.925 | locus YPR135W, strain CTF4, stronger effect = lower value 0.556
